Screens: PubChem, National Center for Advancing Translational Sciences (NCATS)
Only a selection was taken, and hits are over-represented in it overall.
GPT2 inh – GPT2 alanine aminotransferase inhibition. Recombinant GPT2, coupled pyruvate oxidase/HRP Amplex Red fluorescence. Potency, µM (top dose mostly 57.7 µM), usual class: inhibitors. 100,000 tested, 0.25% active. Q8TD30; active means well fitted inhibition curve with a large enough effect; further: nearly all actives have a fitted effect of over 60% in size
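GPT2 10ng/uL, a-KG 250uM, L-Ala 2mM, HEPES pH7.5 + 0.0001% Tween; 30 min RT. Then Amplex mix (PO/HRP/ThPP), 30 min RT dark, fluorescence. AOA 50uM used as positive control.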
Numbers stand for hits; n = inactive.

SMILES | GPT2 inh
Cc1cccc(OCC(=O)N2C[C@@H](CO)[C@H](N(C)C)C2)c1 | n
C#C[C@H]1CN2CC[C@H]1C[C@@H]2CNCc1ccc(F)c(F)c1 | n
CN(C)c1ccc(CC(=O)N2CCN(Cc3ccccc3)CC(O)C2)cc1 (centres undefined) | n
COc1c(C)cnc(CN2CCC3(C2)C(=O)N(C)C(=O)N3C)c1C (centres undefined) | n
CC1=CC2OC3CC(O)[C@](C)([C@@]2(C)C(O)C1=O)[C@]31CO1 (some centres undefined) | n
CN1CC[C@]23c4c5ccc(O)c4O[C@H]2[C@@H](O)C=C[C@H]3[C@H]1C5 | 28µM
CN(C[C@H]1CN2CC[C@H]1C[C@@H]2CNC(=O)c1ccccc1)c1ccccc1 | n
O=C(N1CCC2(CC1)NCc1ccccc1-n1ccnc12)C1(c2ccccc2)CC1 | n
COc1ccc2c3c1O[C@H]1[C@H](O)CC[C@H]4[C@@H](C2)N(C)CC[C@@]341 | n
NCC(O)c1cc(O)c(O)cc1F (centres undefined) | 10µM
COc1ccc2c3c1O[C@H]1[C@@H](O)C=C[C@H]4[C@@H](C2)N(C)CC[C@@]341 | n
CN1CCCCCCN(Cc2ccccn2)[C@H]2CCC[C@H]2C1=O | n
COc1cc2c(cc1O)C1(C)CCC(O)C(C)(C)C1CC2=O (centres undefined) | n
CC(C)[C@H]1C(=O)N[C@H](CO)Cc2c[nH]c3cccc(c23)N1C | 15µM
Cn1nc(-c2ccc(F)cc2)cc1[C@H]1CN2CC[C@H]1C[C@@H]2CNC(=O)Nc1ccccc1 | n
